# This is part of a sample that, as a whole, favours compounds with a hit. Of some 83,000 tested, about 20% had one in any assay.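 Single-dose data. Exposure time 48 hours. Values below 10 considered active.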 Active and inactive are the calls of the source.
# System: MCF7 breast
# Experiment: NCI-60 one-dose screen, 48 h (100 = growth as untreated, 0 = no growth, -100 = all killed)
# Conditions: 10 µM unless noted
row,SMILES,growth
1,C#CCOc1cc(N(CC)CC)ccc1C(C(=O)NC(C)(C)C)N(C(=O)C1CCc2cc(F)ccc2O1)c1ccc(F)c(Cl)c1 (configuration not stated),30.5% (inactive)
2,COc1cc2c(c(OC)c1OC)C(=O)CC(c1cccc(NC(=O)c3cc(NC(=O)[C@@H](N)CO)ccc3C)c1)O2 (some centres not stated),103% (inactive)
3,O=C(O)Cn1c(O)c(/C=C2/C=c3cc4c(cc3=NC2=O)OCCO4)sc1=S,86.3% (inactive)
4,CC(C)CSc1nc(NCCc2c[nH]c3ccccc23)c(C#N)c(-c2ccc(Cl)cc2)n1,16.4% (inactive)
5,C=C1CCC2C3(C)COC(c4ccccc4)OC3CCC2(C)C1CC(Sc1ccccc1)C1=CCOC1=O (configuration not stated),17% (inactive)
6,O=C1c2c(c3c4cc(F)ccc4oc3c3[nH]c4ccc(Br)cc4c23)C(=O)N1O,15.6% (inactive)
7,C#C[C@]1(O)CC[C@H]2[C@@H]3CC=C4c5sc(-c6ccc(O)c(O)c6)nc5CC[C@]4(C)[C@H]3CC[C@@]21C,-72.8% (active)
8,COc1ccc(N2N=C(c3ccc4c(c3)OCO4)CC2c2cccc(NC(=O)CCCNS(=O)(=O)c3ccc(F)cc3)c2)cc1 (configuration not stated),42.2% (inactive)
9,CN(C)CCn1c2ccccc2c2nc3cc(C(F)(F)F)ccc3nc21,6.18% (active)
10,O=C(COc1ccc(NC(=O)Nc2ccc(Cl)c(Cl)c2)cc1)N=Nc1c(O)[nH]c2ccccc12,-6.27% (active)
11,CC1(C)CC[C@]2(C(=O)O)CC[C@]3(C)C(=CCC4[C@@]5(C)C[C@@H](O)[C@@H]6OC(c7cccc(Br)c7)OC[C@@]6(C)C5CC[C@]43C)C2C1 (some centres not stated),18.6% (inactive)
12,CCN1C(=O)N(CC)C2NNC(Sc3c(C(=O)O)c4ccccc4n(C4CCCC4)c3=O)=NC21 (configuration not stated),16.6% (inactive)
13,O=c1[nH]c2ccccc2cc1CSc1cccc(Nc2nccc(-c3ccc4ccccc4c3)n2)c1,85.1% (inactive)
14,O=C(c1ccc(OCCN2CCOCC2)cc1)C1[C@H](c2ccc(Cl)cc2)[C@@H](c2ccccc2)NC12C(=O)Nc1ccc(Cl)cc12 (some centres not stated),4.28% (active)
15,CCN(CC)c1ccc(/C=N/Nc2nc(-c3ccc(Br)cc3)cs2)c(O)c1,18.7% (inactive)
16,CCCCSc1nc(NCCc2c[nH]c3ccccc23)c(C#N)c(-c2ccc(F)cc2)n1,44.8% (inactive)

row,SMILES,growth
1,COc1ccc(NC(=O)[C@@H](N)Cc2ccccc2)cc1C(=O)Nc1cccc(C2CC(=O)c3c(cc(OC)c(OC)c3OC)O2)c1 (some centres not stated),28.1% (inactive)
2,Cc1cccc(NC(=O)CN2CCN(c3ncnc4c3cnn4-c3ccccc3)CC2)c1,74.8% (inactive)
3,COc1ccc(NC(=O)[C@H](CO)NC(=O)OC(C)(C)C)cc1C(=O)Nc1cccc(C2CC(=O)c3c(cc(OC)c(OC)c3OC)O2)c1 (some centres not stated),30% (inactive)
4,Cc1ccc(-c2nc(C#N)c(S(=O)(=O)N3CCN(S(=O)(=O)c4ccc(Cl)cc4)CC3)o2)cc1,75.8% (inactive)
5,Cc1ccc(-c2nc(Nc3ccccc3S(N)(=O)=O)c3ccccc3n2)cc1,81.6% (inactive)
6,Cc1ccc(C(=O)C(c2c[nH]c3ccccc23)c2c[nH]c3ccccc23)cc1,9.47% (active)
7,COC(=O)/C=C/c1cccc2c1C(=O)NC(C)(c1cc3ccccc3oc1=O)N2 (configuration not stated),82.2% (inactive)
8,O=C(/C=C/c1ccc(O)c(O)c1)NC1CCOC1O (configuration not stated),90.7% (inactive)
9,CC1(C)CC[C@]2(C(=O)O)CC[C@]3(C)C(=CCC4[C@@]5(C)C[C@@H](O)[C@@H]6OC(c7ccccc7Br)OC[C@@]6(C)C5CC[C@]43C)C2C1 (some centres not stated),7.28% (active)
10,C/C(=N\N=C1/C(=O)Nc2ccccc21)c1ccc2c(c1)Nc1ccccc1S2,22.2% (inactive)
11,Cn1cc(-c2nc(N)nnc2-c2c[nH]c3ccc(Br)cc23)c2cccnc21,21.4% (inactive)
12,Cc1nc(Nc2ccccn2)sc1C(=O)CC(SCC(=O)Nc1ccc(Cl)cc1)c1ccccc1F (configuration not stated),13.2% (inactive)
13,Cc1cc(=O)oc2cc(OCCCCOc3ccc(/C=C/C(=O)Nc4ccccc4N)cc3)ccc12,18.6% (inactive)
14,CC(=O)OC[C@@]1(C)C2CC[C@]3(C)C(CC=C4C5CC(C)(C)CC[C@]5(C(=O)Nc5cccc(C)c5)CC[C@]43C)[C@@]2(C)C[C@@H](OC(C)=O)[C@@H]1OC(C)=O (some centres not stated),24.9% (inactive)
15,CCCSc1nc(NCCc2c[nH]c3ccccc23)c(C#N)c(-c2ccc(OC)cc2)n1,7.41% (active)
16,COc1ccc(N2N=C(c3ccc4c(c3)OCO4)CC2c2cccc(NC(=O)CCNS(=O)(=O)c3ccc(Cl)cc3)c2)cc1 (configuration not stated),8.85% (active)

# From PubChem BioAssay (NCI)
